{"source": "PubChem BioAssay (EPA / NIEHS)", "note": "Activity calls are given as the source filed them. The calls were made as follows: active = hit-call score of the fitted dose curve at least 0.9, where 1 is the maximum; inactive = score below 0.9.", "data": [{"experiment": "CCTE_Shafer_MEA_acute_synchrony_index: CCTE's Neural Acute Assay for Synchrony, Shafer Lab (AID 2284027);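 also: network synchrony index of spontaneous spiking in primary rat cortical neurons on MEAs; fitted for loss of signal so actives lower synchrony relative to DMSO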", "method_in_brief": "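Primary rat cortical neurons on 16-electrode MEA wells were recorded 40 min at baseline (DIV 13 or 15) and 40 min after compound (0.03-40 uM) at 37 C. Synchrony index (0-1) expressed as percent change from baseline, versus DMSO.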", "values": [{"smiles": "CCC(C)(C)c1ccc(O)c(C(C)(C)CC)c1", "AC50": "20 µM (active)"}, {"smiles": "O=C(Nc1ccc2[nH]ccc2c1)c1cc2cc(F)ccc2n1Cc1cccc(F)c1", "outcome": "inactive"}, {"smiles": "CC(=O)OC(c1ccccc1)C(Cl)(Cl)Cl", "note": "(centres undefined)", "AC50": "26.7 µM (active)"}, {"smiles": "C[C@]12CCC(=O)C[C@@H]1CC[C@@H]1[C@@H]2CC[C@]2(C)[C@@H](O)CC[C@@H]12", "AC50": "30.7 µM (active)"}, {"smiles": "O=C(O)C(Cl)(Cl)Cl", "outcome": "inactive"}, {"smiles": "ClC1(Cl)C2(Cl)C3(Cl)C4(Cl)C(Cl)(Cl)C5(Cl)C3(Cl)C1(Cl)C5(Cl)C24Cl", "note": "(centres undefined)", "outcome": "inactive"}, {"smiles": "O=C1C2(Cl)C3(Cl)C4(Cl)C(Cl)(Cl)C5(Cl)C3(Cl)C1(Cl)C5(Cl)C24Cl", "note": "(centres undefined)", "AC50": "20 µM (active)"}, {"smiles": "O=C(O)C(F)(F)C(F)(F)C(F)(F)C(F)(F)C(F)(F)C(F)(F)C(F)(F)C(F)(F)C(F)(F)C(F)(F)F", "outcome": "inactive"}, {"smiles": "CCOP(=S)(OCC)SCSP(=S)(OCC)OCC", "AC50": "24.4 µM (active)"}, {"smiles": "COC(=O)Cc1ccccc1", "outcome": "inactive"}, {"smiles": "CC(C)(C)c1cc(O)ccc1O", "AC50": "29.9 µM (active)"}, {"smiles": "C=C(C)C(=O)[O][Sn]([CH2]CCC)([CH2]CCC)[CH2]CCC", "AC50": "0.116 µM (active)"}, {"smiles": "CC(C)(c1ccccc1)c1ccc(O)c(C(C)(C)c2ccccc2)c1", "AC50": "6.29 µM (active)"}, {"smiles": "CC(C)(C)CC(C)(C)c1ccc(O)cc1", "outcome": "inactive"}, {"smiles": "CC(C)(OO)c1ccccc1", "outcome": "inactive"}, {"smiles": "CCCCCCCCc1ccc(O)cc1", "AC50": "20 µM (active)"}, {"smiles": "CCN1CCC2(CC1)COc1cc3c(cc12)N(C(=O)c1ccc(-c2ccc(-c4nnc(C)o4)cc2C)cc1)CC3", "AC50": "17.2 µM (active)"}, {"smiles": "CCC(=O)C(CC(C)N(C)C)(c1ccccc1)c1ccccc1", "note": "(centres undefined)", "outcome": "inactive"}, {"smiles": "CC(=O)[O][Hg][c]1ccccc1", "AC50": "2.02 µM (active)"}]}]}
